The text below walks through data of PubChem BioAssay (Tox21).

The nature of assay [1]: qHTS assay for small molecule agonists of the p53 signaling pathway (AID 651631; calls by dose curve; also: nearly all actives have a fitted effect of over 15% in size). Put shortly:
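Read-out is beta-lactamase FRET fluorescence measured 2 h after substrate addition at room temperature, in HCT-116 cells with a p53 response element-driven reporter exposed to compounds for 16 h at 37 °C.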
Background: Quantitative high-throughput screening tests each substance at several concentrations.

Assay [2] in a line: qHTS assay for small molecules that induce genotoxicity in human embryonic kidney cells expressing luciferase-tagged ATAD5 (AID 651632). Also: nearly all actives have a fitted effect of over 15% in size. Put shortly:
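Luminescent reporter readout, HEK293T ATAD5-luc line: 16 hr drug exposure (37C, 5% CO2) followed by Amplite, 30 min RT.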

The nature of assay [3]: qHTS assay for small molecules that induce genotoxicity in human embryonic kidney cells expressing luciferase-tagged ATAD5 - cell viability (AID 651634; calls by dose curve; also: nearly all actives have a fitted effect of over 25% in size). In outline: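 Viability read: CellTiter-Fluor fluorescence, 30 min at 37C. Cells: HEK293T, luciferase-tagged ATAD5. Exposure: 15.5 hr, 37C, 5% CO2, compound or DMSO vehicle.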
Assay [4] in a line: qHTS assay for small molecule disruptors of the mitochondrial membrane potential - cell viability (AID 720634; calls by dose curve;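 also: human HepG2 liver cancer cells; series mostly up to about 83 µM; nearly all actives have a fitted effect of over 20% in size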). In outline: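 HepG2, 1 hr compound, 37 C. ATP luminescence via CellTiter-Glo, 30 min RT, same well as m-MPI.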
A short description of assay [5]: qHTS assay to test for compound auto fluorescence at 590 nm (red) in HepG2 cells (AID 720674). Put shortly: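 Fluorescence at 590 nm emission following 540 nm excitation was recorded from HepG2 wells one hour after compound transfer, with DMSO-only wells as vehicle and Rose Bengal sodium equivalency as the scale.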
Assay [6] is described as follows: qHTS assay to test for compound auto fluorescence at 535 nm (green) in HepG2 cells (AID 720675).
Assay [7] in a line: qHTS assay to test for compound auto fluorescence at 460 nm (blue) in HEK293 cells (AID 720678). Put shortly:
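HEK293 cells (2,000/well, medium with 10% dialyzed FBS) attached 4-5 hr, then exposed to compound overnight at 37C, 5% CO2. Blue fluorescence read at 405/460 nm, with triamterene as reference fluorophore.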

Assay [8] in a line: qHTS assay to test for compound auto fluorescence at 535 nm (green) in HEK293 cells (AID 720680).
Assay [9] is described as follows: qHTS assay to test for compound auto fluorescence at 460 nm (blue) in HEK293 cell free culture (AID 720681). Put shortly: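 Compounds were added to cell-free DMEM with 10% FBS and fluorescence read directly. The blue channel used 405 nm excitation and 460 nm emission, with triamterene as the reference fluorophore.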
Assay [10] is described as follows: qHTS assay to test for compound auto fluorescence at 535 nm (green) in HEK293 cell free culture (AID 720682). Put shortly:
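Fluorescein serves as the green reference fluorophore; each compound's intrinsic emission at 535 nm (excitation 485 nm) is reported as an equivalent amount of that dye, measured in serum-containing DMEM without cells.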

A short description of assay [11]: qHTS assay to test for compound auto fluorescence at 590 nm (red) in HEK293 cell free culture (AID 720683). Put shortly:
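Cell-free wells of DMEM with 10% FBS received compound, and intrinsic fluorescence was read at excitation/emission 540/590 nm. Values expressed as equivalence to Rose Bengal sodium.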

Assay [12] can be described thus: qHTS assay to test for compound auto fluorescence at 590 nm (red) in HepG2 cell free culture (AID 720684). In outline: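 Compound was pinned into wells holding MEM with 10% FBS and no cells, and red fluorescence was read at Ex/Em 540/590 nm. Signal is expressed as auto fluorescence equivalency relative to Rose Bengal sodium.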
Assay [13] is described as follows: qHTS assay to test for compound auto fluorescence at 460 nm (blue) in HepG2 cell free culture (AID 720685). In outline: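 Compound (23 nL) or DMSO pinned into cell-free MEM with 10% FBS; blue fluorescence read at 405/460 nm excitation/emission, expressed as auto-fluorescence equivalency to triamterene.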
Assay [14] can be described thus: qHTS assay to test for compound auto fluorescence at 535 nm (green) in HepG2 cell free culture (AID 720686).
Assay [15] is described as follows: qHTS assay to test for compound auto fluorescence at 460 nm (blue) in HepG2 cells (AID 720687). Put shortly: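 HepG2 cells in MEM with 10% FBS, attached overnight at 37 C, were exposed to compound or DMSO for 1 hr at 37 C, 5% CO2. Blue fluorescence was read at 405/460 nm, with triamterene as reference fluorophore.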
Assay [16] addresses Glucocorticoid receptor (Homo sapiens) (UniProt P04150). Kind of assay: qHTS assay to identify small molecule agonists of the glucocorticoid receptor (GR) signaling pathway (AID 720691; active = well fitted activation curve with a large enough effect in the signal ratio in the repeat runs, not every such curve was filed as active; the % refers to the signal ratio). Put shortly: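 qHTS in GR-bla HeLa cells: 4 h settling at 37 C/5% CO2, 18 h compound incubation at 37 C, 2 h LiveBLAzer B/G FRET substrate at room temperature, fluorescence intensity measured.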

A short description of assay [17]: qHTS assay for small molecule agonists of the p53 signaling pathway - cell viability (AID 651633; calls by dose curve;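 also: p53RE-bla HCT reporter cells with a stable beta-lactamase p53 reporter; series mostly up to about 83 µM; nearly all actives have a fitted effect of over 30% in size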). In outline: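 p53RE-bla cells were treated with compound for 16 hours at 37 C. Cytotoxicity was then measured as CellTiter-Glo luminescence after 30 min at room temperature.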
A short description of assay [18]: qHTS assay for small molecule disruptors of the mitochondrial membrane potential (AID 720635). Also: potency is read from the fitted curve at half-maximal effect. In outline:
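HepG2 cells exposed to compound 1 hr at 37C, then Mito-MPS dye 30 min. Ratio read of aggregate (540/590 nm) versus monomer (490/535 nm) fluorescence.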

Assay [19] can be described thus: qHTS assay to test for compound auto fluorescence at 590 nm (red) in HEK293 cells (AID 720679). Put shortly:
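HEK293 cells (2,000/well, 10% dialyzed FBS) attached 4-5 hr, then dosed with compound or DMSO and incubated overnight at 37C, 5% CO2. Red fluorescence read at 540/590 nm, Rose Bengal sodium as reference fluorophore.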

Assay [20] addresses Glucocorticoid receptor (Homo sapiens) (UniProt P04150). Nature of the assay: qHTS assay to identify small molecule antagonists of the glucocorticoid receptor (GR) signaling pathway (AID 720692; active = well fitted inhibition curve with a large enough effect in the signal ratio in the repeat runs, not every such curve was filed as active; the % refers to the signal ratio). Put shortly: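 Inhibition of glucocorticoid signalling is measured in HeLa cells with a GRE-controlled beta-lactamase reporter; cells are co-treated with compound and 5 nM dexamethasone (final) for 18 h before FRET substrate readout.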

Values without a mark were called inactive. Results filed as inconclusive are left out. Active and inactive are the calls of the source. Unless noted, calls follow the shape of the dose curve; as a rule, active = well fitted curve in the direction sought with a large enough effect in the repeat runs; inconclusive = weak or mixed curves; inactive = no such curve, though single readings can be large; an effect the other way counts as inactive or inconclusive.

Glucocorticoid receptor (Homo sapiens), sequence (P04150 whole entry, looked up): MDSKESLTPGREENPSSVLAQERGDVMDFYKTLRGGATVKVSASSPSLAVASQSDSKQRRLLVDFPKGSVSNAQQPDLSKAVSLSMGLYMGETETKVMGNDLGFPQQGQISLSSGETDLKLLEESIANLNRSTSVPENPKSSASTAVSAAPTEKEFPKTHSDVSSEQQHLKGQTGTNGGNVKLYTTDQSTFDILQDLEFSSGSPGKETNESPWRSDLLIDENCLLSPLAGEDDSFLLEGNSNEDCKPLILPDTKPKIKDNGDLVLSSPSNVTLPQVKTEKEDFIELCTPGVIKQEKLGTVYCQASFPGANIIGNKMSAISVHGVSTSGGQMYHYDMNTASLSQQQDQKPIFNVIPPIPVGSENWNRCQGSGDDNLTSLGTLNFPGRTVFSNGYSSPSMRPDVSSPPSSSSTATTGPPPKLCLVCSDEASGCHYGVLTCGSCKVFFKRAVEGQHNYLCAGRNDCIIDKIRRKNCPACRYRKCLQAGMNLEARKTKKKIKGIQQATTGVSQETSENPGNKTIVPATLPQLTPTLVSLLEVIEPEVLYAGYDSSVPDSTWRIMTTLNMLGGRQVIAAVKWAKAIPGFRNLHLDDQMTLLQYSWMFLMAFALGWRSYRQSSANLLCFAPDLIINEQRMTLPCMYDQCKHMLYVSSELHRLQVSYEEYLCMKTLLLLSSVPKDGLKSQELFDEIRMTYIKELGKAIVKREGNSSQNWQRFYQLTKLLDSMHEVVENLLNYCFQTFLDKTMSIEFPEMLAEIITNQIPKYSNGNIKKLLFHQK

For `CCCCOCCOC(=O)COc1ccc(Cl)cc1Cl`, the outcome in assay [1], in [2], in [4], in assay [5], in [6] and in assay [7] was inactive. For the same molecule, the molecule was called inactive in [8], in assay [9], in assay [10], in assay [11], in assay [12] and in [13]. For the same molecule, the molecule was classed as inactive in [14] and in [15]. Further, the Potency result in assay [3] and in assay [16] was “inactive” in each case.

As to `O=S(=O)(O)c1ccc2c(N=Nc3ccc(S(=O)(=O)O)c4ccccc34)c(O)c(S(=O)(=O)O)cc2c1`, the call in assay [1], in [17], in [4], in assay [5], in assay [6] and in [7] was inactive. Moreover, the molecule was classed as inactive in [8], in assay [9], in assay [10], in assay [11], in assay [12] and in [13]. In addition, the call in [14] and in assay [15] was inactive.

Take `CC(=O)CC(=O)OC(C)(C)C`: the result in assay [1], in [2], in assay [4], in assay [6], in assay [7] and in [19] was inactive. For the same molecule, the call in [8], in assay [9], in assay [10], in assay [11], in assay [12] and in assay [13] was inactive. In addition, the molecule was classed as inactive in assay [14] and in assay [15]. Besides, the Potency result in assay [3], in [18] and in assay [16] was “inactive” in each case.

Consider `CC1c2ccccc2CN1NC(=O)c1ccc(Cl)c(S(N)(=O)=O)c1` (stereo not given), for which the result in [1], in [2], in assay [4], in [5], in assay [6] and in [7] was inactive. Moreover, the result in assay [19], in [8], in [9], in assay [10], in [11] and in [12] was inactive. Besides, the outcome in assay [13], in assay [14], in assay [15] and in assay [20] was inactive. The Potency entry in assay [3], in assay [18] and in assay [16] was “inactive” each time.

Regarding `C[Si]1(C)O[Si](C)(C)O[Si](C)(C)O[Si](C)(C)O[Si](C)(C)O1`, the molecule was classed as inactive in [1], in assay [2], in [4], in [5], in [6] and in assay [7]. The result in [19], in assay [8], in assay [9], in assay [10], in assay [11] and in assay [12] was inactive. Besides, the outcome in assay [13], in assay [14] and in assay [15] was inactive. Further, the Potency result in assay [3], in assay [18] and in assay [16] was “inactive” throughout.

With `CC(O)COC(C)(C)C` (stereo not given), the outcome in assay [1], in assay [17], in [4], in [5], in assay [6] and in [7] was inactive. Besides, the call in [8], in [9], in [10], in assay [11], in assay [12] and in assay [13] was inactive. The molecule was called inactive in [14] and in assay [15]. Besides, the Potency result in assay [3] and in assay [16] was “inactive” each time.

For `CC(=O)O[Si](C)(OC(C)=O)OC(C)=O`, the outcome in assay [1], in assay [2], in assay [4], in assay [5], in assay [6] and in [7] was inactive. The outcome in assay [19], in assay [8], in assay [9], in assay [10], in assay [11] and in assay [12] was inactive. Besides, the result in [13], in assay [14] and in [15] was inactive. For the same molecule, the Potency in [18] was 17.7 µM (active). For the same molecule, the Potency entry in assay [16] was “inactive”.

For the molecule `CCCCC1CCC(O)CC1` (stereo not given), the molecule was called inactive in assay [1], in assay [2], in assay [4], in assay [5], in assay [6] and in assay [7]. The result in assay [19], in assay [8], in [9], in assay [10], in assay [11] and in assay [12] was inactive. Further, the outcome in [13], in assay [14] and in [15] was inactive. The Potency result in assay [3], in assay [18] and in [16] was “inactive” in each case.
